Test results: PubChem BioAssay (NCI)
This is part of a sample that, as a whole, favours compounds with a hit. Of some 83,000 tested, about 20% had one in any assay.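 For each line, cells grew in 96-well plates with the test compound present at a single concentration for 48 hours.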 Active and inactive are the calls of the source. How the source made its calls: active means growth percent below 10; inactive means the rest.

Assays:
Assay in all cases: NCI-60 one-dose screen, 48 h (100 = growth as untreated, 0 = no growth, -100 = all killed)
Settings in all cases: 10 µM unless noted
SK-MEL-2 melanoma = test system: SK-MEL-2 melanoma
EKVX NSCLC = test system: EKVX NSCLC
SN12C renal = test system: SN12C renal
UO-31 renal = test system: UO-31 renal
TK-10 renal = test system: TK-10 renal
ACHN renal = test system: ACHN renal
CAKI-1 renal = test system: CAKI-1 renal
A498 renal = test system: A498 renal
CCRF-CEM leukemia = test system: CCRF-CEM leukemia
MOLT-4 leukemia = test system: MOLT-4 leukemia

Measured: growth

COc1cc(/C(Cl)=C/C=C/C(=O)c2c(C)[n+]([O-])c3ccc(Cl)cc3[n+]2[O-])cc(OC)c1OC
active: CCRF-CEM leukemia 8.02%
inactive: SK-MEL-2 melanoma 28.5% | EKVX NSCLC 89.3% | SN12C renal 31.9% | UO-31 renal 45.7% | TK-10 renal 71.6% | ACHN renal 26.9% | CAKI-1 renal 41.3% | A498 renal 85.1% | MOLT-4 leukemia 12.4%

O=Nc1c2cccnc2n2nnc3ccc(Cl)cc3c12
active: UO-31 renal -37.4% | ACHN renal -49.8% | CAKI-1 renal 5.93% | CCRF-CEM leukemia -60.5% | MOLT-4 leukemia -54.3%
inactive: SK-MEL-2 melanoma 57.1% | EKVX NSCLC 77.4% | SN12C renal 56.5% | TK-10 renal 16.5% | A498 renal 88.3%

O=C(NN1C(=O)c2cc(C(=O)O)c(C(=O)O)cc2C1=O)c1ccncc1
inactive: SK-MEL-2 melanoma 104% | EKVX NSCLC 108% | SN12C renal 93.9% | UO-31 renal 112% | TK-10 renal 88.4% | ACHN renal 102% | CAKI-1 renal 98.2% | A498 renal 112% | CCRF-CEM leukemia 103% | MOLT-4 leukemia 98.6%

O=c1c2ccccc2c2nccn2c2cc(Cl)ccc12
active: MOLT-4 leukemia -54.9%
inactive: SK-MEL-2 melanoma 81.5% | EKVX NSCLC 83.2% | SN12C renal 112% | UO-31 renal 70.7% | TK-10 renal 137% | ACHN renal 138% | CAKI-1 renal 75.2% | A498 renal 77.9% | CCRF-CEM leukemia 34%

COc1cc(-c2nc3nc4sc(C)c(C)c4c(=O)n3[nH]2)cc(OC)c1OC
inactive: SK-MEL-2 melanoma 80.1% | EKVX NSCLC 88% | SN12C renal 93.6% | UO-31 renal 54.7% | TK-10 renal 110% | ACHN renal 83.2% | CAKI-1 renal 61.8% | A498 renal 74.5% | CCRF-CEM leukemia 61% | MOLT-4 leukemia 68.3%

O=C1Nc2ccc(Cl)cc2[C@@](C#CC2CC2)(C(F)(F)F)O1
inactive: SK-MEL-2 melanoma 95.5% | EKVX NSCLC 112% | SN12C renal 85.8% | UO-31 renal 116% | TK-10 renal 106% | ACHN renal 88.6% | CAKI-1 renal 91.4% | A498 renal 106% | CCRF-CEM leukemia 87.4% | MOLT-4 leukemia 74.1%

Cc1nn(-c2ccccc2)cc1/C=C1\SC(N2CCCCC2)=NC1=O
inactive: SK-MEL-2 melanoma 94% | EKVX NSCLC 94.2% | SN12C renal 93% | UO-31 renal 65.1% | TK-10 renal 78.5% | ACHN renal 74.7% | CAKI-1 renal 39.8% | A498 renal 71.3% | CCRF-CEM leukemia 43.6% | MOLT-4 leukemia 58.6%

O=C(/C=C/c1ccc([N+](=O)[O-])cc1)c1ccc2c3c(cccc13)CC2
inactive: EKVX NSCLC 87.3% | SN12C renal 89.8% | UO-31 renal 19.2% | TK-10 renal 107% | ACHN renal 99.1% | CAKI-1 renal 72.1% | CCRF-CEM leukemia 35.5% | MOLT-4 leukemia 62.7%
active: SK-MEL-2 melanoma -24.8% | A498 renal -63.2%

CCOC(CNCc1cc(C)c2[nH]c3ccccc3c2c1C)OCC
inactive: SK-MEL-2 melanoma 62.2% | EKVX NSCLC 90% | SN12C renal 69.7% | UO-31 renal 45.1% | TK-10 renal 77.3% | ACHN renal 88.3% | CAKI-1 renal 71.4% | A498 renal 39.8% | CCRF-CEM leukemia 77.5% | MOLT-4 leukemia 62.5%

CC(=O)[C@H]1CC[C@H]2[C@@H]3C[C@H](C)C4=CC(=O)CC[C@]4(C)[C@H]3C(=O)C[C@]12C
inactive: SK-MEL-2 melanoma 98.9% | EKVX NSCLC 114% | SN12C renal 94.5% | UO-31 renal 87% | TK-10 renal 104% | ACHN renal 95.8% | CAKI-1 renal 94.8% | A498 renal 74% | CCRF-CEM leukemia 104% | MOLT-4 leukemia 92.3%

COC(=O)c1cc2oc(/C=N\NC(=O)c3cc4oc(C)c(C)c4[nH]3)cc2[nH]1
inactive: SK-MEL-2 melanoma 109% | EKVX NSCLC 91.6% | SN12C renal 120% | UO-31 renal 94.7% | TK-10 renal 132% | ACHN renal 104% | CAKI-1 renal 80.5% | A498 renal 115% | CCRF-CEM leukemia 83.7% | MOLT-4 leukemia 82.1%

O=C(Oc1cccc2ccccc12)c1ccccc1C(=O)c1ccccc1
inactive: SK-MEL-2 melanoma 97.1% | EKVX NSCLC 80% | SN12C renal 101% | UO-31 renal 60.8% | TK-10 renal 129% | ACHN renal 95.5% | CAKI-1 renal 88.1% | A498 renal 70.8% | CCRF-CEM leukemia 16% | MOLT-4 leukemia 14.8%
